In PubChem BioAssay AID492962 (National Center for Advancing Translational Sciences (NCATS), 2010):
Activity calls are given as the source filed them. No rule for the calls is given here.

Experiment: Mouse Th1 T cell differentiation assay for inhibitors of ROR gamma transcriptional activity
Details: mouse naive CD4 T cells, Th1 IFN-g flow cytometry; activity: at 30 µM, hits give high values unless noted; outcome: at 3 µM unless noted
From the text: NIH Molecular Libraries Probe Production Network [MLPCN] NIH Chemical Genomics Center [NCGC] MLPCN Grant: R03 DA026211-01 Assay Provider: Dan Littman, New York University Keywords: NIH Roadmap, MLPCN, MLI, MLSMR, qHTS, NCGC, qHTS, nuclear hormone receptor, retinoic acid-related orphan receptor, ROR gamma Assay Overview: The retinoic acid-related orphan receptor (ROR) gamma is a transcription factor that has a central role in the differentiation of Th17 cells, a subset of T helper cells that secrete the inflammatory cytokines IL-17a, IL-17f, and IL-22. Th17 cells have been implicated in graft versus host disease, autoimmune disease and asthma. ROR gamma is induced in naive T helper cells in the presence of TGF-beta combined with IL-6, IL-21, or IL-23, and thereafter directs the expression of the Th17 lineage cytokines. To confirm the selectivity of ROR gamma inhibitors, compounds with strong inhibitory activities on Th17 cells were tested in a mouse Th1 T cell differentiation assay. T cells differentiate into Th1 cells in the presence of IL-12 and IL-2. […] Th1 differentiation was tracked by the induction of interferon gamma (IFN-g) expression as measured by an anti-IFN-g antibody using flow cytometry.
Assay Protocol Summary: Cells from lymph nodes and spleens derived from six to eight week old IL17a-GFP mice (Biocytogen LLC) were used for T cell purification. B220- cells were isolated on an autoMACS Pro with bead depletion of B220+ cells (Miltenyi). Naive CD4+ T cell were further purified as TCRb+CD8- DAPI- CD19- CD4+CD25- CD62L+CD44low/Int by cell sorting on a FACSAria (BD). Cells were cultivated in an incubator at 37 C and 5% CO2 in RPMI 1640 medium (Invitrogen) supplemented with 10% (vol/vol) heat-inactivated FBS (Hyclone), penicillin-streptomycin, 2 mM glutamine and 0.1 mM nonessential amino acids. Cells were seeded on day 0 at a density of 0.4E5 cells per ml in 96-well plates coated with anti-CD3e (5 ug/ml) and anti-CD28 (10 ug/ml). Cells were cultured for 4~5 days in Th1 [IL-12 (10 ng/ml), IL-2 (100 U/ml), anti-IL-4] condition. […]

Question: Which outcome does the source give for `COc1cc(O)c(C(CC(=O)N2CC(C)CC(C)C2)c2ccc3c(c2)OCO3)c(OC)c1` (stereo not drawn) here?
Answer: inactive

Question: For `CC1CCCN(C(=O)CC(c2ccc3c(c2)OCO3)c2ccc3ccccc3c2O)C1` (stereo not drawn), which activity is on record?
Answer: 32.5% [at 25 µM, hits give high values] (inactive)

Question: For `COc1cc(O)c(C(CC(=O)N2CCCC(C)C2)c2ccccc2OC)c(OC)c1` (stereo not drawn), which activity is on record?
Answer: 46.1% (inactive)
